# Source: PubChem BioAssay (Tox21)
# Values joined by “and” are separate entries in the source; they are usually repeats but may differ in a detail not shown here. Equal entries are not always repeated. Inconclusive results are not listed. A call without a number means that no potency is given here. Active and inactive are the calls of the source. Calls come from the whole dose curve; as a rule, active = well fitted curve in the direction sought with a large enough effect in the repeat runs; inconclusive = weak or mixed curves; inactive = no such curve, though single readings can be large; an effect the other way counts as inactive or inconclusive.
# Assays:
# [1] = qHTS assay to identify small molecule antagonists of the retinoid acid receptor (RAR) signaling pathway - cell viability counter screen (AID 1159551); note: nearly all actives have a fitted effect of over 35% in size
# Outline: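 Measured by luminescent ATP detection, viability reflects C3RL4 cells treated 6 h at 37 C with test chemicals in the presence of 1 uM (final) retinol.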
# [2] = qHTS assay to identify small molecule antagonists of the estrogen related receptor (ERR) signaling pathway from Tox21 library - cell viability counter screen (AID 1224834); note: nearly all actives have a fitted effect of over 30% in size
# Outline: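 Seeded ERR cells were rested 6 h at 37 C/5% CO2 before compounds, positive and negative controls or DMSO were added. Incubation continued for 17.5 h, and viability was then quantified by CellTiter-Fluor fluorescence.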
# [3] = molecular target: Luciferin 4-monooxygenase (Photinus pyralis) (UniProt P08659); assay: qHTS assay to identify small molecule inhibitors of firefly luciferase (AID 1224835); note: nearly all actives have a fitted effect of over 25% in size
# Outline: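 Biochemical qHTS: compounds run as interplate titrations against purified firefly enzyme, with D-luciferin and ATP each at its KM concentration. Light output recorded by CCD imaging.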
# Potency is the fitted concentration of half-maximal effect.
# Luciferin 4-monooxygenase (Photinus pyralis), sequence (P08659 whole entry, looked up): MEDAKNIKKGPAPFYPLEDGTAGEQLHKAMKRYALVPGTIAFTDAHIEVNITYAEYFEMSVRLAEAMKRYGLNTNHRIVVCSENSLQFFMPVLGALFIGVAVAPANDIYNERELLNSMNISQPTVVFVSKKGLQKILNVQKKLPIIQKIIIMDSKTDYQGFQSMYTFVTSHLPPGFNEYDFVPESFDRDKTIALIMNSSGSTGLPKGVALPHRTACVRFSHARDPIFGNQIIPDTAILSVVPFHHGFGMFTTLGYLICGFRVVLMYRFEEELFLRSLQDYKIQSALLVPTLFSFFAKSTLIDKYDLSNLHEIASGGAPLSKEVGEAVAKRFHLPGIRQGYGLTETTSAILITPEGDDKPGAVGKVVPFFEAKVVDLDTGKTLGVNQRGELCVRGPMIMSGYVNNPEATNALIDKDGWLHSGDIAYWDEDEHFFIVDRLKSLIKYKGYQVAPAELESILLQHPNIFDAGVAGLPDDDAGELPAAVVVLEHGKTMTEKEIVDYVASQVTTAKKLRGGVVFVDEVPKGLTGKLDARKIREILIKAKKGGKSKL
Structure (SMILES),Potency [1],Potency [2],Potency [3]
COC(=O)C1=C(C)NC(C)=C(C(=O)OCCN2CCN(C(c3ccccc3)c3ccccc3)CC2)C1c1cccc([N+](=O)[O-])c1 (centres undefined),inactive,11.9 µM (active),inactive
Sc1nc2ccccc2s1,inactive,inactive,
C1CCC(SSC2CCCCC2)CC1,inactive,inactive,inactive
COc1ccc(NC(=O)CC(C)=O)cc1,inactive,inactive,inactive
[Cu+],inactive,inactive,35.6 µM (active)
Nc1cc(Cl)c(O)c(Cl)c1,inactive,inactive,inactive
S=c1nccc[nH]1,inactive,inactive,inactive
CCCCCCCCCCOC(=O)c1ccccc1C(=O)OCCCCCCCC,inactive,inactive,
CN1CCC[C@@H]1CCO[C@](C)(c1ccccc1)c1ccc(Cl)cc1,inactive,26.6 µM (active),
O=C(O)c1cc(O)c2ccccc2c1O,61.1 µM (active),27.3 µM (active),31.7 µM (active)
CCCCOC(=O)CO,inactive,inactive,inactive
O=C1c2ccccc2C(=O)N1SC1CCCCC1,inactive,68.6 µM (active),25.2 µM (active) and 17.8 µM (active)
Cc1c2ccccc2c(C)c2c1ccc1ccccc12,inactive,27 µM (active) and 54.5 µM (active),19.8 µM (active) and 31.7 µM (active)
CC1=CCC(=C(C)C)CC1,inactive,inactive,inactive
C#C[C@]1(OC(C)=O)CC[C@H]2[C@@H]3CCC4=C[C@@H](OC(C)=O)CC[C@@H]4[C@H]3CC[C@@]21C,inactive,,inactive
COc1cc(C)ccc1O,inactive,inactive,inactive
CN1CCN(Cc2cc(-c3ccc4[nH]c(=O)oc4c3)co2)[C@@H](c2ccc(F)cc2)C1,inactive,23.4 µM (active),inactive
OC/C=C/CO,inactive,inactive,
Cc1ccc(C(C)C)cc2c(C)ccc1-2,inactive,inactive,inactive
Clc1sc(Cl)c(Cl)c1Cl,inactive,inactive,inactive
CN(C)CCN1CCN(c2cccc(Cl)c2)C1=O,inactive,inactive,
c1ccsc1,inactive,inactive,
